This passage reports activation (% of full agonist control) and activation (% of partial agonist control) results from PubChem BioAssay AID504452 (The Scripps Research Institute Molecular Screening Center, 2011).

The test has as its target Peroxisome proliferator-activated receptor gamma (Homo sapiens) (UniProt P37231). Description: PPARg partial agonist activation, primary screen, cell-based, luciferase reporter, luminescence (AID 504452).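 Further: Cos-1 cells carrying PPARgamma and a response element luciferase reporter.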 The following applies: at 5 µM, stronger effect = higher value; activation (% of full agonist control): measured here: relative to full agonist control. In general terms: A reporter such as luciferase makes a cellular process visible.

SMILES strings stand for the structures. Calls of active or inactive are those of the source. No stated cut-off is given here; in the data, active means activation above about 85%; inactive means the rest.

Chain of Peroxisome proliferator-activated receptor gamma (Homo sapiens) (P37231 whole entry, looked up): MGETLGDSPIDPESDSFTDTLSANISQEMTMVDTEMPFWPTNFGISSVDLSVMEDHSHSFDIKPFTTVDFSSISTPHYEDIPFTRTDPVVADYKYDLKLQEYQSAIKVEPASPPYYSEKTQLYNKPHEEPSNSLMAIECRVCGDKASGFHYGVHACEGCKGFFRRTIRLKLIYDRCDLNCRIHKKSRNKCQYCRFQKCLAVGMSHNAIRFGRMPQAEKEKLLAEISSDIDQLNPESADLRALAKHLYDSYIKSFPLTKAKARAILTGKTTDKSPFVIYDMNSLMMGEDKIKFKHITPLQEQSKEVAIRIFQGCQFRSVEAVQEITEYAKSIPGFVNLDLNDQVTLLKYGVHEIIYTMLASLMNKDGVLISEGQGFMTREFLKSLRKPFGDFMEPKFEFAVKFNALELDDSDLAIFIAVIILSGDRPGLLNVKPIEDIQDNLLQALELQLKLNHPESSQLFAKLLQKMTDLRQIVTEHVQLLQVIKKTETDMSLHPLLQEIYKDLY

As for `CCOc1cc(N2CCOCC2)c(OCC)cc1NC(=O)c1oc2ccccc2c1C`, the activation (% of full agonist control) came to 29.4% and the activation (% of partial agonist control) is 65.1% (inactive).

As for `O=C1C(=O)N(CC2CCCO2)C(c2ccco2)/C1=C(/O)c1ccc(F)cc1` (stereo not given), the activation (% of full agonist control) stood at 15% and the activation (% of partial agonist control) is 33.1% (inactive).

Take `CC(C(=O)N1CCN(c2ccccc2)CC1)N1C(=O)C2CC=CCC2C1=O` (stereo not given): the activation (% of full agonist control) turned out to be 32.1% and the activation (% of partial agonist control) was 71.1% (inactive).

On to `O=C(N[C@@H]1CCC(=O)N(CC[C@H](Oc2ccccc2)c2ccccc2)CC1)OCc1ccccc1`, for which the activation (% of full agonist control) worked out at 28.1% and the activation (% of partial agonist control) is 62.1% (inactive).

As to `COc1ccccc1N1C(=O)C2C(c3ccc(F)cc3)NN(C(=O)c3ccc(C)cc3)C2C1=O` (stereo not given), the activation (% of full agonist control) came out at 30.1% and the activation (% of partial agonist control) is 66.5% (inactive).

With `COc1ccc(CCn2c(C)cc(C(=O)CN3C(=O)C(=O)N(C4CCCC4)C3=O)c2C)cc1OC`, the activation (% of full agonist control) was determined as 27.1% and the activation (% of partial agonist control) is 60% (inactive).

On to `COc1ccc(-n2c3c(cc(C(=O)NNc4ccccc4C)c2=O)C(=O)CC(C)(C)C3)cc1`, for which the activation (% of full agonist control) is 32.7% and the activation (% of partial agonist control) was 72.5% (inactive).

Consider `COC(=O)c1sc(N2C(=O)C(=O)/C(=C(/O)c3ccc(C)cc3)C2c2ccco2)nc1C` (stereo not given), for which the activation (% of full agonist control) came to 37.7% and the activation (% of partial agonist control) is 83.5% (inactive).

As to `COc1ccc(CNC(=O)Cn2c(=O)n(CCC(=O)N3CCCCC3)c(=O)c3sccc32)cc1`, the activation (% of full agonist control) was 46.4% and the activation (% of partial agonist control) is 103% (active).

`Cc1ccccc1NC(=O)CC1C(=O)Nc2ccccc2N1CC(=O)N(C)C1CCS(=O)(=O)C1` (stereo not given): the activation (% of full agonist control) was found to be 47% and the activation (% of partial agonist control) was 104% (active).

Take `COc1cccc(NC(=O)c2ccc3c(c2)N(CC(=O)N2CCOCC2)C(=O)C(C)(C)O3)c1`: the activation (% of full agonist control) was determined as 32.5% and the activation (% of partial agonist control) was 71.9% (inactive).

With `CCC(=O)Nc1nonc1-c1nc2ccccc2n1Cc1cccc2ccccc12`, the activation (% of full agonist control) was determined as 25.1% and the activation (% of partial agonist control) is 55.5% (inactive).

On to `O=C(COc1cc(F)ccc1[N+](=O)[O-])N1N=C(c2cccs2)CC1c1ccco1` (stereo not given), for which the activation (% of full agonist control) was found to be 35.6% and the activation (% of partial agonist control) is 78.9% (inactive).

Turning to `COc1ccc(C=NNS(=O)(=O)c2ccc(F)cc2)cc1COc1cc(F)ccc1[N+](=O)[O-]`, the activation (% of full agonist control) was found to be 42.9% and the activation (% of partial agonist control) is 95% (active).

In the case of `Cc1cccc(NC(=O)CN2C(=O)N/C(=C/c3ccc(-c4cccc(C(=O)O)c4C)o3)C2=O)c1`, the activation (% of full agonist control) came out at 34.1% and the activation (% of partial agonist control) was 75.5% (inactive).

As to `Cc1ccc(S(C)=O)cc1-n1c(=O)n(Cc2ccccc2)c(=O)c2[nH]cnc21` (stereo not given), the activation (% of full agonist control) is 12.8% and the activation (% of partial agonist control) was 28.4% (inactive).

`COc1cc(C(CC(=O)Nc2cccc(C)n2)N2Cc3ccccc3C2=O)cc(OC)c1OC` (stereo not given): the activation (% of full agonist control) is 29.1% and the activation (% of partial agonist control) was 64.3% (inactive).

Consider `Cc1ccc2nc(N3C(=O)C(O)=C(C(=O)c4ccco4)C3c3ccc(C)o3)sc2c1` (stereo not given), for which the activation (% of full agonist control) is 56.8% and the activation (% of partial agonist control) is 126% (active).

For the compound `COc1ccc2c(c1)c(=O)c(C(=O)c1ccc(Cl)cc1)cn2CC(=O)Nc1ccc(F)cc1`, the activation (% of full agonist control) turned out to be 32% and the activation (% of partial agonist control) was 70.9% (inactive).

Consider `O=S(=O)(NCC(c1ccc2c(c1)OCO2)N1CCOCC1)c1ccc(F)cc1` (stereo not given), for which the activation (% of full agonist control) worked out at 35.4% and the activation (% of partial agonist control) was 78.4% (inactive).

In the case of `COc1cccc(C2CC(=O)N3CN(c4ccccc4F)CSC3=C2C#N)c1` (stereo not given), the activation (% of full agonist control) is 31.6% and the activation (% of partial agonist control) was 69.9% (inactive).

As to `COc1cc(/C=C(\NC(=O)c2ccccc2)C(=O)NC(C(=O)O)c2ccccc2)cc(OC)c1OC` (stereo not given), the activation (% of full agonist control) came out at 39.8% and the activation (% of partial agonist control) is 88% (active).

Turning to `O=C(Cc1cccc(C(F)(F)F)c1)Nc1cc(S(=O)(=O)N2CCOCC2)ccc1N1CCCC1`, the activation (% of full agonist control) was 31.4% and the activation (% of partial agonist control) is 69.5% (inactive).

For `CC(=O)c1ccc(N2CCN(C(=O)C3CCCN(S(=O)(=O)c4cnc[nH]4)C3)CC2)cc1` (stereo not given), the activation (% of full agonist control) came out at 25.1% and the activation (% of partial agonist control) is 55.5% (inactive).

For `COC(=O)C1=CN(Cc2ccc(F)cc2)C=C(C(=O)OC)C1c1ccc(O)c(OC)c1`, the activation (% of full agonist control) amounted to 26.8% and the activation (% of partial agonist control) is 59.4% (inactive).

`O=C(Nc1ccccc1F)C(=O)c1cn(CC(=O)N2CCCCC2)c2ccccc12`: the activation (% of full agonist control) came to 34.4% and the activation (% of partial agonist control) is 76.1% (inactive).

As for `Cc1cc(C(=O)CN2C(=O)C(=O)N(Cc3ccccc3)C2=O)c(C)n1-c1ccc2c(c1)OCCO2`, the activation (% of full agonist control) was found to be 40.4% and the activation (% of partial agonist control) is 89.5% (active).

As to `COCCn1cnc2c1c(=O)n(Cc1cc(C(C)=O)ccc1OC)c(=O)n2Cc1ccccc1`, the activation (% of full agonist control) turned out to be 39.8% and the activation (% of partial agonist control) is 88.2% (active).

For `O=C(CN1c2cccc3cccc(c23)S1(=O)=O)N1CCN(c2ccc(F)cc2)CC1`, the activation (% of full agonist control) was determined as 34.1% and the activation (% of partial agonist control) is 75.5% (inactive).

As for `CCOc1cccc(/C(O)=C2/C(=O)C(=O)N(Cc3ccco3)C2c2ccncc2)c1` (stereo not given), the activation (% of full agonist control) is 41.1% and the activation (% of partial agonist control) is 91% (active).

On to `Cc1nc2c(sc(=S)n2Cc2ccco2)c(=O)n1CC(=O)Nc1cc(F)ccc1F`, for which the activation (% of full agonist control) stood at 32.4% and the activation (% of partial agonist control) was 71.8% (inactive).

Take `O=C(O)CC(NC(=O)C(c1ccccc1)c1ccccc1)c1ccc(F)cc1` (stereo not given): the activation (% of full agonist control) was 27.7% and the activation (% of partial agonist control) is 61.3% (inactive).

As for `Cc1c(-n2cc(C(=O)c3cc(F)ccc3O)cc(C#N)c2=O)c(=O)n(-c2ccccc2)n1C`, the activation (% of full agonist control) was found to be 43.7% and the activation (% of partial agonist control) was 96.7% (active).

As for `CCN(CC)S(=O)(=O)c1ccc(N2CCOCC2)c(NC(=O)C(C)Oc2ccc(F)cc2)c1` (stereo not given), the activation (% of full agonist control) is 29.3% and the activation (% of partial agonist control) is 64.8% (inactive).

With `O=C(CN1CCOC1=O)N1CCCC(N2CCN(c3cccc(C(F)(F)F)c3)CC2)C1` (stereo not given), the activation (% of full agonist control) came to 26.5% and the activation (% of partial agonist control) was 58.8% (inactive).
